Outcome and AC50 data for 7 molecules are collected here from PubChem BioAssay (EPA / NIEHS).

Active and inactive are the calls of the source. Rule for the calls: active = hit-call score of the fitted dose curve at least 0.9, where 1 is the maximum; inactive = score below 0.9.

Read-out in experiment [1]: Interleukin-8 (IL8), CXCL8 (gene 3576)
Put plainly: BSK_CASM3C_IL8: BioMAP Diversity Plus: CASM3C Assay for Interleukin-8 (IL8) Biomarker Activity (AID 2283042).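 Note: IL-8 protein level quantified by ELISA.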 Particulars: primary human coronary artery smooth muscle cells; actives raise or lower the signal.

Read-out in experiment [2]: Human Leukocyte Antigen - DR isotype (HLADR), HLA-DRA (gene 3122)
Put plainly: BSK_CASM3C_HLADR: BioMAP Diversity Plus: CASM3C Assay for Human Leukocyte Antigen - DR isotype (HLADR) Biomarker Activity (AID 2283043).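 Note: cell-surface HLA-DR protein level quantified by ELISA.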 Particulars: primary human coronary artery smooth muscle cells; actives raise or lower the signal.

Read-out in experiment [3]: Macrophage colony-stimulating factor (MCSF), CSF1 (gene 1435)
Briefly: BSK_CASM3C_MCSF: BioMAP Diversity Plus: CASM3C Assay for Macrophage colony-stimulating factor (MCSF) Biomarker Activity (AID 2283044).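 Note: M-CSF protein amount quantified by ELISA after 24 h exposure.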 Particulars: primary human coronary artery smooth muscle cells; actives raise or lower the signal.

Read-out in experiment [4]: Low-density lipoprotein receptor (LDLR), LDLR (gene 3949)
Put plainly: BSK_CASM3C_LDLR: BioMAP Diversity Plus: CASM3C Assay for Low-density lipoprotein receptor (LDLR) Biomarker Activity (AID 2283045).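 Note: LDLR protein level on the cell surface quantified by ELISA.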 Particulars: primary human coronary artery smooth muscle cells; actives raise or lower the signal.

Read-out in experiment [5]: Monocyte Chemoattractant Protein-1 (MCP1), CCL2 (gene 6347)
Briefly: BSK_CASM3C_MCP1: BioMAP Diversity Plus: CASM3C Assay for Monocyte Chemoattractant Protein-1 (MCP1) Biomarker Activity (AID 2283046).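 Note: MCP-1 level quantified by ELISA 24 h after dosing.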 Particulars: primary human coronary artery smooth muscle cells; actives raise or lower the signal.

A short description of experiment [6]: BSK_CASM3C_Proliferation: Cell Proliferation Assessment in the BioMAP Diversity Plus: CASM3C Assay (AID 2283047).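 Note: sulforhodamine B total protein stain as relative cell number at 560 nm; sub-confluent cells exposed 48 h before staining; fitted both ways against DMSO so gain or loss of cell number.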 The conditions noted are these: primary human coronary artery smooth muscle cells.
Read-out in experiment [7]: Monokine induced gamma interferon (MIG), CXCL9 (gene 4283)
Briefly: BSK_CASM3C_MIG: BioMAP Diversity Plus: CASM3C Assay for Monokine induced gamma interferon (MIG) Biomarker Activity (AID 2283048).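 Note: MIG protein level measured by ELISA.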 The conditions noted are these: primary human coronary artery smooth muscle cells; actives raise or lower the signal.

Read-out in experiment [8]: serum amyloid A (SAA), SAA1 (gene 6288)
Briefly: BSK_CASM3C_SAA: BioMAP Diversity Plus: CASM3C Assay for serum amyloid A (SAA) Biomarker Activity (AID 2283049).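 Note: SAA protein level quantified by ELISA.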 The conditions noted are these: primary human coronary artery smooth muscle cells; actives raise or lower the signal.

Experiment [9] is described as follows: BSK_CASM3C_SRB: Viability Assessment in the BioMAP Diversity Plus: CASM3C Assay (AID 2283050).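 Note: total protein by SRB staining as cytotoxicity measure in parallel cultures.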 Particulars: primary human coronary artery smooth muscle cells.
Read-out in experiment [10]: Thrombomodulin, THBD (gene 7056)
Put plainly: BSK_CASM3C_Thrombomodulin: BioMAP Diversity Plus: CASM3C Assay for Thrombomodulin Biomarker Activity (AID 2283051).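 Note: thrombomodulin protein level measured by ELISA 24 h after dosing.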 The conditions noted are these: primary human coronary artery smooth muscle cells; actives raise or lower the signal.

Read-out in experiment [11]: Tissue Factor, F3 (gene 2152)
Put plainly: BSK_CASM3C_TissueFactor: BioMAP Diversity Plus: CASM3C Assay for Tissue Factor Biomarker Activity (AID 2283052).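 Note: cell surface tissue factor protein level read by ELISA.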 Particulars: primary human coronary artery smooth muscle cells; actives raise or lower the signal.

Read-out in experiment [12]: Interferon-gamma inducible Protein 10 (IP10), CXCL10 (gene 3627)
Put plainly: BSK_hDFCGF_IP10: BioMAP Diversity Plus: hDFCGF Assay for Interferon-gamma inducible Protein 10 (IP10) Biomarker Activity (AID 2283053). Particulars: primary human foreskin fibroblasts; actives raise or lower the signal. An outline of the steps: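 Human foreskin fibroblast primary cells (hDFCGF system) were dosed with chemical and assayed at 24 h; IP-10 measured by ELISA. Activity fitted bidirectionally relative to DMSO negative control as baseline.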

Read-out in experiment [13]: Urokinase-type plasminogen activator receptor (uPAR), PLAUR (gene 5329)
Put plainly: BSK_CASM3C_uPAR: BioMAP Diversity Plus: CASM3C Assay for Urokinase-type plasminogen activator receptor (uPAR) Biomarker Activity (AID 2283054).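 Note: cell-surface uPAR protein level quantified by ELISA.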 The conditions noted are these: primary human coronary artery smooth muscle cells; actives raise or lower the signal.

Read-out in experiment [14]: Vascular cell adhesion molecule 1 (VCAM1), VCAM1 (gene 7412)
Put plainly: BSK_CASM3C_VCAM1: BioMAP Diversity Plus: CASM3C Assay for Vascular cell adhesion molecule 1 (VCAM1) Biomarker Activity (AID 2283055).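 Note: VCAM-1 protein level quantified by ELISA on the cells.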 Particulars: primary human coronary artery smooth muscle cells; actives raise or lower the signal.

Read-out in experiment [15]: Collagen III, COL3A1 (gene 1281)
Put plainly: BSK_hDFCGF_CollagenIII: BioMAP Diversity Plus: hDFCGF Assay for Collagen III Biomarker Activity (AID 2283056). The conditions noted are these: primary human foreskin fibroblasts; actives raise or lower the signal. An outline of the steps:
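Response relative to DMSO, fitted in both directions, reflects ELISA-measured collagen III in human primary skin fibroblasts 24 h after compound addition.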

Read-out in experiment [16]: Epidermal growth factor receptor (EGFR), EGFR (gene 1956)
Briefly: BSK_hDFCGF_EGFR: BioMAP Diversity Plus: hDFCGF Assay for Epidermal growth factor receptor (EGFR) Biomarker Activity (AID 2283057). The conditions noted are these: primary human foreskin fibroblasts; actives raise or lower the signal. An outline of the steps: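 Primary human foreskin fibroblasts were exposed to compound for 24 h, after which cell-surface EGFR was quantified by ELISA. Activity was fitted bidirectionally against the DMSO negative control as baseline.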

Read-out in experiment [17]: Interleukin-8 (IL8), CXCL8 (gene 3576)
Put plainly: BSK_hDFCGF_IL8: BioMAP Diversity Plus: hDFCGF Assay for Interleukin-8 (IL8) Biomarker Activity (AID 2283058). The conditions noted are these: primary human foreskin fibroblasts; actives raise or lower the signal. An outline of the steps: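 Fibroblast monolayers (human foreskin, hDFCGF) received test chemical for 24 h before ELISA detection of IL-8; either increases or decreases relative to DMSO count as activity.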

A short description of experiment [18]: BSK_hDFCGF_Proliferation: Cell Proliferation Assessment in the BioMAP Diversity Plus: hDFCGF Assay (AID 2283059).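 Note: curves fitted for both rise and fall of signal versus DMSO baseline.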 Particulars: primary human foreskin fibroblasts. An outline of the steps:
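Steps: dose primary human dermal fibroblasts (foreskin); […] fix in 10% TCA; stain with 0.1% SRB; read 560 nm; fit gain or loss of signal against DMSO.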

Read-out in experiment [19]: Macrophage colony-stimulating factor (MCSF), CSF1 (gene 1435)
Briefly: BSK_hDFCGF_MCSF: BioMAP Diversity Plus: hDFCGF Assay for Macrophage colony-stimulating factor (MCSF) Biomarker Activity (AID 2283060). Particulars: primary human foreskin fibroblasts; actives raise or lower the signal. An outline of the steps:
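fibroblasts (human foreskin, primary), 24 h post-dose; M-CSF by ELISA; bidirectional fit, DMSO = baseline.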

Experiment [20] can be described thus: BSK_hDFCGF_SRB: Viability Assessment in the BioMAP Diversity Plus: hDFCGF Assay (AID 2283061).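 Note: cells exposed to compound for 24 h before the read.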 The conditions noted are these: primary human foreskin fibroblasts. An outline of the steps:
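SRB-based viability read on primary human skin fibroblasts at 24 h: TCA fixation, 0.1% dye, 560 nm. Gain or loss of signal is fitted against the DMSO negative control.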

Turning to `Oc1ccccc1O`, the outcome in experiment [1], in experiment [4], in experiment [5], in experiment [7], in experiment [8] and in experiment [9] was inactive. Further, the outcome in experiment [11], in experiment [13], in experiment [16], in experiment [17] and in experiment [20] was inactive. In addition, the concentration at half-maximal activity (AC50) (commonly the concentration at which the activity in the assay is half-maximal) is 10.4 µM (active) in experiment [2]; 3.97 µM (active) in [3]; 7.66 µM (active) in [6]; 11 µM (active) in experiment [10]; 14.1 µM (active) in experiment [12]; 5.64 µM (active) in experiment [14]. Also, the AC50 in [15] was 10.2 µM (active); in experiment [18] it was 12 µM (active); in experiment [19], 13.3 µM (active).

As for `COC(=O)CCCC(=O)OC`, the outcome in experiment [1], in experiment [2], in experiment [3], in experiment [4], in experiment [5] and in experiment [6] was inactive. The outcome in experiment [7], in [8], in experiment [9], in experiment [10], in experiment [11] and in experiment [12] was inactive. The outcome in experiment [13], in [14], in [15], in [16], in [17] and in experiment [18] was inactive. For the same molecule, the result in [19] and in experiment [20] was inactive.

With `CC(C)COC(=O)CCCCC(=O)OCC(C)C`, the outcome in experiment [1], in experiment [2], in experiment [3], in [4], in experiment [5] and in experiment [6] was inactive. Also, the result in [7], in [8], in [9], in experiment [10], in [11] and in experiment [12] was inactive. In addition, the outcome in [13], in experiment [14], in experiment [15], in experiment [16], in [17] and in [18] was inactive. Moreover, the result in experiment [19] and in [20] was inactive.

Consider `Cc1c(C)c2c(c(C)c1O)CCC(C)(COc1ccc(CC3SC(=O)NC3=O)cc1)O2` (stereo not given), for which the result in [1], in [2], in experiment [3], in [4], in experiment [5] and in [7] was inactive. The outcome in experiment [8], in [9], in experiment [11], in experiment [13] and in experiment [14] was inactive. In addition, the AC50 is 6.88 µM (active) in experiment [6]; 5.08 µM (active) in experiment [10]; 9.98 µM (active) in experiment [12]; 12 µM (active) in experiment [15]; 8.04 µM (active) in experiment [16]; 27.8 µM (active) in experiment [17]. For the same molecule, the values for the AC50 in experiment [18], in [19] and in [20] were 6.8 µM (active), 11.7 µM (active) and 19.2 µM (active), respectively.

Take `NCCOCCOCCN`: the result in [1], in experiment [2], in experiment [3], in experiment [4], in experiment [5] and in experiment [6] was inactive. Also, the result in experiment [7], in experiment [8], in experiment [9], in [10], in experiment [11] and in experiment [12] was inactive. The outcome in [13], in [14], in [15], in experiment [16], in experiment [17] and in experiment [19] was inactive. The outcome in experiment [20] was inactive. Further, the AC50 in experiment [18] was 14.6 µM (active).

For the molecule `CCc1cc(C2=C(C(=O)O)N(c3ccccc3C(F)(F)F)S(=O)(=O)c3ccccc32)cc2c1OCO2`, the result in experiment [1], in [5], in experiment [6], in experiment [7], in experiment [8] and in experiment [9] was inactive. For the same molecule, the outcome in [10], in [11], in experiment [12], in [13], in experiment [14] and in [16] was inactive. The result in experiment [17], in experiment [19] and in [20] was inactive. In addition, the AC50 was 9.8 µM (active) in [2]; 19.8 µM (active) in experiment [3]; 7.18 µM (active) in [4]; 32.5 µM (active) in experiment [15]; 15.5 µM (active) in [18].

For `CCCCOC(=O)CCCCC(=O)OCCCC`, the outcome in experiment [1], in [2], in [3], in experiment [4], in experiment [5] and in experiment [6] was inactive. Also, the outcome in [7], in [8], in [9], in experiment [10], in experiment [11] and in experiment [12] was inactive. The result in experiment [13], in experiment [14], in experiment [15], in experiment [16], in experiment [17] and in [18] was inactive. In addition, the result in experiment [19] and in [20] was inactive.
